Source: PubChem BioAssay
Rows were chosen to be rich in hits. Some 3.4% of all compounds tested hit in one or more screens of this group.
GPR151 ag: human GPR151 activation; PathHunter beta-arrestin GPR151 cells, luminescence; activation, % at 11.2 µM; hit rate 1% among 650,000; in the data active = activation above about 4.9%
MITF primary: human MITF inhibition, primary screen; O75030; AlphaScreen MITF homodimerization, bead proximity signal; inhibition, % at 2.6 µM; hit rate 0.91% among 650,000; AID 1259374; in the data active = inhibition above about 50%
Target sequence (O75030 whole entry, looked up): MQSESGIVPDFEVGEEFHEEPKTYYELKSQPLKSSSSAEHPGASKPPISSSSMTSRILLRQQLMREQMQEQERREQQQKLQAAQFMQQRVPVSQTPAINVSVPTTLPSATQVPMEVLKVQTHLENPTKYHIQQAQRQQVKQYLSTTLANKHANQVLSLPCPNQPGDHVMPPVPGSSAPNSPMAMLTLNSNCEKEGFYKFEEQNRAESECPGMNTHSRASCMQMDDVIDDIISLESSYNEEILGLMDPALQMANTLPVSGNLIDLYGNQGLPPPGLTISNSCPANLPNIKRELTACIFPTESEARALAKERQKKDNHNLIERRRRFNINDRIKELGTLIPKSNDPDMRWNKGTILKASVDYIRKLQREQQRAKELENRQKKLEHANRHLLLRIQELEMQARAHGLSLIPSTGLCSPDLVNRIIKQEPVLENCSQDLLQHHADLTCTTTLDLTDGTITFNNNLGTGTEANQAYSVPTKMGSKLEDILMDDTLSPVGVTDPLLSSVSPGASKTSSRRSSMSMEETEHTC
FBW7 activator: human FBW7 E3 ligase activation, primary screen; hit rate 0.13% among 650,000; AID 1259310; AlphaScreen FBW7–phospho-cyclin E peptide binding, activator screen; normalized activity (activation), % at 26.1 µM; Q969H0; in the data active = normalized activity above about 1.9%;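 also: purified mutant Fbw7 with reduced substrate affinity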
TEAD-YAP inh: TEAD-YAP interaction inhibition. AID 1259422. HEK-TIYL cells, TEAD-Gal4/YAP UAS-luciferase luminescence. inhibition, % at 9.12 µM. hit rate 1.4% among 640,000; in the data active = inhibition above about 32%
MITF inh conf: human MITF inhibition, confirmation; shares compounds with MITF primary; AlphaScreen MITF homodimerization, biotin/His-MITF beads; inhibition, % at 2.6 µM; hit rate 16% among 4,700; AID 1259372;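 active = inhibition above a cutoff derived from the DMSO control wells, cut at about 28% in these data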;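 also: inhibitors lower the bead chemiluminescence by keeping MITF from dimerizing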
AS interf DR: optically interferes with AlphaScreen signal in dose response; IC50, µM; AlphaScreen optical interference counterscreen, cell-free; hit rate 6% among 480; shares compounds with MITF primary; call rule not given here
AlphaScreen intf2: optically interferes with AlphaScreen signal; shares compounds with MITF primary; LysRS AlphaScreen counterscreen, signal interference, triplicate; inhibition, % at 2.6 µM; hit rate 7.6% among 4,700;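 active = inhibition above a cutoff derived from the DMSO control wells, cut at about 30% in these data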
Numbers stand for hits; 0 = inactive; - = no result given.

SMILES	GPR151 ag	MITF primary	FBW7 activator	TEAD-YAP inh	MITF inh conf	AlphaScreen intf2	others
Cn1cccc1CN1CCN(S(C)(=O)=O)CC1	0	0	0	0	-	-
CCN(C(=O)c1cc2c(=O)n3cccc(C)c3nc2n1C)c1ccccc1	0	52.6	0	0	0	0
COC(=O)c1c(NC(=O)CCSc2nnc3ccccn23)sc2c1CCC2	0	0	0	0	-	-
c1cnc(Nc2nc(NCc3cccnc3)c3ncn(-c4ccsc4)c3n2)nc1	0	0	0	0	-	-
CC(=O)c1ccc(OCCN2CCN(C)CC2)cc1	0	66	0	0	0	0
CCN(CC)C(=O)Cc1c[nH]c2c(F)c(F)c(F)c(F)c12	0	0	0	0	-	-
COc1ccc(CNCCSc2nccn2C)cc1	0	70	0	0	0	0
N#Cc1ccccc1CNCc1ccc(Cl)cc1	0	51.6	0	0	0	0
COc1ccccc1CN1CCN(Cc2cccnc2)CC1	0	84	0	0	0	0
CCN(c1ccccc1)c1c([N+](=O)[O-])ccc2nonc12	0	66	0	0	59	55
CCOc1ccc(N2CCN(CC(=O)Nc3ccc(SC)cc3)C2=O)cc1	0	61.4	0	0	0	0
COc1ccc(OCC(=O)Nc2nn3c(-c4ccco4)nnc3s2)cc1	0	0	0	0	-	-
CCC(C)c1ccccc1OCCCNCCCOC (configuration not stated)	0	60	0	0	0	0
CCOC(=O)c1cc[n+](CC(=O)c2cccc([N+](=O)[O-])c2)cc1	0	0	0	0	-	-
CCC(=O)NNC(=O)CSc1nc(CC)nc2sc(C)c(C)c12	0	0	0	0	-	-
COCCNCC(=O)Nc1ccc(N2CCCCC2)cc1	0	60.9	0	0	0	0
O=C(CNC1CCCCC1)Nc1ccccc1N1CCCCC1	0	54	0	0	0	0
COc1cccc(CN2CCN(Cc3ccccc3[N+](=O)[O-])CC2)c1OC	0	61	0	0	0	0
Cc1oc(C)c(C(=O)O)c1COc1ccccc1C(=O)O	0	51	0	0	0	0
CCOC(=O)N1CCN(c2cc(Nc3ccc(OC)cc3)c3c4c(onc24)-c2ccccc2C3=O)CC1	0	0	0	0	-	-
O=C(Cc1cccc2ccccc12)Nc1ncc(S(=O)(=O)c2ccc([N+](=O)[O-])cc2)s1	0	0	0	0	-	-
COc1ccc(-c2cc(C3CC3)nc(SCC(N)=O)c2C#N)cc1	0	51	0	0	0	0
COc1ccc(NCc2ccc(OCC(=O)NC(C)(C)C)cc2)cc1	0	0	0	0	-	-
CN1CCC(N(C)CC(O)COC(c2ccc(F)cc2)c2ccc(F)cc2)CC1 (configuration not stated)	0	60	0	0	0	0
Cc1cc(C)c(CN2CCC3(CCC(CNC(=O)c4ccn(C)n4)O3)CC2)cc1C (configuration not stated)	0	0	0	0	-	-
SMILES	GPR151 ag	MITF primary	FBW7 activator	TEAD-YAP inh	MITF inh conf	AlphaScreen intf2	others
COc1ccc(OC)c(NS(=O)(=O)c2ccc(C(C)(C)C)cc2)c1	0	0	0	0	-	-
O=C1CN(C(=O)COC(=O)c2c3c(nc4ccccc24)CCC3)c2ccccc2N1	0	71.8	0	0	0	0
CCOC1(OCC)N=C(N)C2(C#N)C(c3ccc(NC(C)=O)cc3)C12C#N (configuration not stated)	0	55	0	0	0	0
O=C(Cc1cccs1)NCCCN1CCOCC1	0	102	0	0	0	0
COc1cc(C)c2c(c1C=O)Oc1c(c(C)c(O)c3c1C(O)OC3=O)OC2=O (configuration not stated)	0	74	0	0	84	0	AS interf DR=0
Cc1ccc(-c2nc(C#N)c(N3CCN(C(=O)c4ccc(Cl)cc4)CC3)o2)cc1	0	68	0	0	0	0
COc1ccc(CN2CCC(N3CC(C)OC(C)C3)CC2)c(OC)c1OC (configuration not stated)	0	65	0	0	0	0
O=C(CCn1nnc2ccccc21)N/N=C/c1ccc(Cl)cc1Cl	0	0	0	0	-	-
O=C(Nc1ccccc1F)c1c(O)c2cccc3c2n(c1=O)CC3	0	0	0	0	-	-
CC(C(=O)N1c2ccccc2CC1C)N1CCN(S(=O)(=O)c2ccccc2F)CC1 (configuration not stated)	0	75.1	0	0	0	0
N#Cc1nc(-c2cccc(Cl)c2)oc1N1CCN(C(=O)c2ccc(Cl)cc2)CC1	0	0	0	0	-	-
O=C(NCCCN1CCN(c2ccccc2)CC1)c1ccccc1	0	0	0	0	-	-
Cc1ccc(C(=O)CCC(=O)OCC(=O)Nc2ccccc2C#N)cc1	0	0	0	0	-	-
C=CCONC(=O)c1cnc2scc(C)n2c1=O	0	0	0	0	-	-
COc1cccc(CC(=O)Nc2ccc3ccccc3c2)c1	0	0	0	0	-	-
O=C(CC1Nc2ccccc2NC1=O)Nc1cccc(Cl)c1 (configuration not stated)	0	65	0	0	0	0
O=C(c1ccc([N+](=O)[O-])cc1)N1CCn2cccc2C1c1ccccc1 (configuration not stated)	0	0	0	0	-	-
CC1CCN(C(CNCC(O)COc2ccccc2)c2cccs2)CC1 (configuration not stated)	0	69.7	0	0	0	0
CCOC(=O)N1CCN(CC(=O)N2c3ccccc3Sc3ccccc32)CC1	0	52.6	0	0	0	0
Cc1ccccc1NC(=O)CN1CCN(CC(=O)c2ccco2)CC1	0	58.7	0	0	0	0
O=C(N/N=C/c1ccc(O)cc1O)c1ccc(O)cc1	0	0	0	0	-	-
CCOc1ccc(S(=O)(=O)N(Cc2cccn2C)C2CC2)cc1F	0	0	0	0	-	-
Cn1c(SCC(N)=O)nnc1-c1cnccn1	0	0	0	0	-	-
C/C(=N/NC(=O)c1ccccn1)c1cccc([N+](=O)[O-])c1	0	0	0	0	-	-
COC(=O)CN(CCN(CC(=O)O)CC(=O)OC)CC(=O)O	0	55.0	0	0	40.8	0
SMILES	GPR151 ag	MITF primary	FBW7 activator	TEAD-YAP inh	MITF inh conf	AlphaScreen intf2	others
Cc1ccccc1CN(CC(=O)NCc1cccnc1)S(=O)(=O)c1ccc(Cl)cc1	0	0	0	0	-	-
CCOC(=O)c1c(C)[nH]c(C(=O)CSc2nnc(NCc3ccccc3)s2)c1C	0	0	0	0	-	-
O=C(c1ccc([N+](=O)[O-])cc1)N1CCN(Cc2cccc3ccccc23)CC1	0	58	0	0	29	0	AS interf DR=0
O=C(CCCOc1ccc(Br)cc1)NCc1ccc2c(c1)OCO2	0	0	0	0	-	-
CCOC(=O)c1c(Nc2ccccc2N)cc(C)nc1C	0	68	0	0	0	0
O=C(c1cccs1)N1CCN(Cc2ccccc2C(F)(F)F)CC1	0	70	0	0	0	0
Cc1nc2nc(=S)[nH]n2c(C)c1Cc1c(F)cccc1Cl	0	0	0	0	-	-
O=C(CN1C(=O)COc2ccccc21)N(Cc1cccnc1)Cc1cccc(F)c1	0	0	0	0	-	-
